Assay [1] can be described thus: qHTS drug screen for cell cycle checkpoint inhibitors in PARPi-resistant BRCA-mutant ovarian cancer cell lines. (AID 1963452; calls by dose curve). The settings on record: PEO1/OlaR viability, CellTiter-Glo luminescence, 96 h, stronger effect = lower value. A digest of the protocol:
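PEO1, PEO4 and PEO1/OlaR ovarian cancer cells, 600 per well, exposed 96 h at 37C to a dilution series. Viability read by CellTiter-Glo luminescence, normalized to DMSO and empty wells; activity summarized as Z-AUC.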
A general note: qHTS replaces the single test concentration by a dilution series.

A short description of assay [2]: qHTS for identification of novel therapeutic agents for treatment of microphthalmiaassociated transcription factor (MiT) renal cell carcinoma (RCC) (AID 1963991). The settings on record: CellTiter-Glo, 48 h, stronger effect = lower value. A digest of the protocol:
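Three TFE3-fusion RCC cell lines (UOK109, UOK124, UOK145), 500 cells/well, were exposed to the 1912-compound MIPE 4.0 library for 48 hours at 37 C. Viability was read by CellTiter-Glo luminescence, normalised to DMSO (100%) and empty wells (0%), with 11-concentration curve fits.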

Assay [3] can be described thus: qHTS profiling for inhibitors of Plasmodium falciparum proliferation (AID 504749). Further: nearly all actives have a fitted effect of over 60% in size. Further: potency means the concentration at half of the fitted maximal effect.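 On activity, negative = inhibition: 0% = DMSO vehicle and full inhibition = artemisinin control.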 To be noted: P. falciparum in erythrocytes, SYBR Green DNA, 72 h. In outline: (§1)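 SYBR Green fluorescence of parasite DNA, read after lysis and overnight dark incubation, measured growth over 72 h in erythrocyte culture at 0.3% parasitemia and 2.5% hematocrit. Data normalised to DMSO and 0.29 uM artemisinin, with plate-drift correction.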

Assay [4] concerns 3D7. Described as above. The settings on record: P. falciparum in erythrocytes, SYBR Green DNA, 72 h; series mostly up to 28.7 µM. A digest of the protocol: as §1
Assay [5] relates to 7G8. Described as above. To be noted: P. falciparum in erythrocytes, SYBR Green DNA, 72 h; series mostly up to 28.7 µM. In outline:
as §1

The subject of assay [6] is AA1029. Described as above. To be noted: P. falciparum in erythrocytes, SYBR Green DNA, 72 h; series mostly up to 28.7 µM. A digest of the protocol: as §1
Assay [7] concerns AS120. The description is as above. To be noted: P. falciparum in erythrocytes, SYBR Green DNA, 72 h; series mostly up to 28.7 µM. In outline:
as §1

For assay [8], the target named is Nuclear receptor subfamily 1 group I member 2 (Homo sapiens) (UniProt O75469). The assay can be described thus: Dual reporter qHTS for agonist of Pregnane X Receptor (hPXR) against the NCATS DSHEA and TCM libraries: Luminescence readout (AID 1920059). Further: 0% is about no effect. The settings on record: hPXR dual reporter cells, luciferase luminescence agonist; series mostly up to 40 µM. A digest of the protocol: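 Luminescent PXR reporter read (ONE-Glo) after a CellTiter-Fluor viability read, following 24 h, 37C treatment of HepG2 cells stably carrying hPXR-Luc.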

Assay [9] has the same target. Nature of the assay: Dual reporter qHTS for antagonist of Pregnane X Receptor (hPXR) against the NCATS DSHEA and TCM libraries: Luminescence Readout (AID 1920060). Further: 0% is about no effect. To be noted: hPXR dual reporter cells, luciferase luminescence, antagonist mode; series mostly up to 40 µM. A digest of the protocol: (§2)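 Antagonist mode: rifampicin 2 uM final co-added with compounds to hPXR-LucHepG2 cells for 24 h at 37C. Viability by CellTiter-Fluor, Ex/Em 405/540 nm, 1 h; reporter by ONE-Glo luminescence.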

The nature of assay [10]: Dual reporter qHTS for antagonist of Pregnane X Receptor (hPXR) against the NCATS DSHEA and TCM libraries: Fluorescence Readout (AID 1920061). Further: 0% is about no effect. The settings on record: PXR dual reporter cells, antagonist mode; series mostly up to 40 µM. In outline:
as §2

The mark [11] stands for this setting: measured here: PEO1 parental Z-AUC.
Where [12] appears, read: TFE3-RCC UOK109 viability, measured here: UOK109 Z-AUC.
Where [13] appears, read: TFE3-RCC viability, measured here: UOK124 Z-AUC.
Where [14] appears, read: TFE3-RCC viability, measured here: UOK145 Z-AUC.
[15] abbreviates: at 28.7 µM (top of the series), parasite line A.
Where [16] appears, read: at 28.7 µM (top of the series), parasite line B.
Setting [17] is: at 12.8 µM (top of the series), parasite line A.
The mark [18] stands for this setting: at 12.8 µM (top of the series), parasite line B.

Results filed as inconclusive are left out. Active and inactive are the calls of the source. Unless noted, the call rests on the fitted dose curve; in most records, active means well fitted curve in the direction sought with a large enough effect; inconclusive means small, poorly fitted or top-dose-only effect, or another doubt; inactive means no such curve, though single readings can be large; an effect the other way counts as inactive or inconclusive.

Nuclear receptor subfamily 1 group I member 2 (Homo sapiens), sequence (O75469 whole entry, looked up): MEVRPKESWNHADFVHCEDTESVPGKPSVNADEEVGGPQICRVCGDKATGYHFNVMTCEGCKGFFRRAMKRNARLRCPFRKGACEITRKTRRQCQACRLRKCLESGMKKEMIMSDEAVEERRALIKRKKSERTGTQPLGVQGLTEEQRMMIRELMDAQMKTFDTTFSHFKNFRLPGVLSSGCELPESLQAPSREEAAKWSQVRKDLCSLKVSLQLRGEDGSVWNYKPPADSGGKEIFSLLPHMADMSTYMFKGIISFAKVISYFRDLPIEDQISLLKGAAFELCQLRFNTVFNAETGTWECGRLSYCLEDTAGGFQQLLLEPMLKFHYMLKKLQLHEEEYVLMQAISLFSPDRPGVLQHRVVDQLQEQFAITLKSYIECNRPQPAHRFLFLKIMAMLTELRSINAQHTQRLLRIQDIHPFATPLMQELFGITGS

With `CC(C)Cc1ccc(C(C)C(=O)O)cc1` (stereo unspecified), the values for the Z-AUC in [1], in assay [1] (setting [11]) and in assay [1] (measured here: PEO4 Z-AUC) were 1.42 (inactive), 1.49 and 1.2, respectively. Also, the z-score in assay [2] (setting [12]) amounted to 0.767; in [2] (setting [13]), 0.849; in assay [2] (setting [14]), 0.507. Also, the results for the activity, negative = inhibition in assay [3] (setting [15]) and in [3] (setting [16]) were 5.92% (inactive) and 6.46% (inactive), respectively. The Potency entry in [4], in assay [5], in [6] and in assay [7] was “inactive” throughout.
Take `Nc1c2c(nc3ccccc13)CCCC2`: the Z-AUC was 1.3 (inactive) in [1], 1.74 in [1] (setting [11]) and 1.21 in assay [1] (measured here: PEO4 Z-AUC). For the same compound, the z-score in assay [2] (setting [12]) was 1.01; in assay [2] (setting [13]) it was 0.33; in assay [2] (setting [14]), 1.46.
With `CCOC(=O)Nc1ccc(NCc2ccc(F)cc2)nc1N`, the Z-AUC was -0.444 (inactive) in assay [1], -0.223 in [1] (setting [11]) and -0.051 in assay [1] (measured here: PEO4 Z-AUC). The z-score worked out at 0.955 in assay [2] (setting [12]), 0.938 in assay [2] (setting [13]) and 0.317 in [2] (setting [14]). Also, the Potency in assay [3] (parasite line A) was 7.94 µM (active); in assay [3] (parasite line B), 12.6 µM (active); in assay [4], 7.94 µM (active); in assay [5], 10 µM (active); in assay [6] it was 11.2 µM (active); in assay [7], 12.6 µM (active).
In the case of `COc1nc(C)nc(Cl)c1NC1=NCCN1`, the Z-AUC in assay [1] is -0.0792 (inactive); in assay [1] (setting [11]), -0.161; in assay [1] (measured here: PEO4 Z-AUC), 0.307. Besides, the results for the z-score in assay [2] (setting [12]), in assay [2] (setting [13]) and in assay [2] (setting [14]) were 0.168, 0.306 and 0.251, respectively. The activity, negative = inhibition in [3] (setting [17]) is 1.48% (inactive); in [3] (setting [18]), 0.89% (inactive). The Potency result in assay [4], in assay [5], in assay [6] and in assay [7] was “inactive” each time.
On to `COc1ccccc1OCC(O)CN1CCN(CC(=O)Nc2c(C)cccc2C)CC1` (stereo unspecified), for which the Z-AUC in [1] is -0.161 (inactive); in assay [1] (setting [11]), 0.571; in assay [1] (measured here: PEO4 Z-AUC), 0.54. In addition, the figures for the z-score in assay [2] (setting [12]), in assay [2] (setting [13]) and in assay [2] (setting [14]) were 0.18, 0.373 and -0.0249, respectively. In addition, the activity, negative = inhibition is 2.52% (inactive) in assay [3] (setting [15]) and -6.5% (inactive) in assay [3] (setting [16]). Further, the Potency result in assay [4], in assay [5], in assay [6] and in assay [7] was “inactive” each time.
As for `CS(=O)(=O)Nc1ccc([N+](=O)[O-])cc1Oc1ccccc1`, the Z-AUC in [1] is 1.34 (inactive); in [1] (setting [11]) it was 1.22; in assay [1] (measured here: PEO4 Z-AUC), 1.35. The z-score in assay [2] (setting [12]) worked out at 1.08; in assay [2] (setting [13]), 0.234; in [2] (setting [14]), 0.487. In addition, the figures for the activity, negative = inhibition in [3] (setting [17]) and in [3] (setting [18]) were 15.2% (inactive) and 9.68% (inactive), respectively. The Potency entry in [4], in [5], in [6] and in assay [7] was “inactive” each time.
Take `C[C@@H]1CC(=O)NN=C1c1ccc(NN=C(C#N)C#N)cc1`: the Z-AUC in [1] was 0.769 (inactive); in assay [1] (setting [11]), 0.69; in [1] (measured here: PEO4 Z-AUC), 0.452.
As to `CC(=O)OCC(CCn1cnc2cnc(N)nc21)COC(C)=O`, the Z-AUC in assay [1] was 1.18 (inactive); in assay [1] (setting [11]), 1.12; in [1] (measured here: PEO4 Z-AUC) it was 1.62. For the same compound, the z-score is 0.583 in assay [2] (setting [12]), 0.498 in [2] (setting [13]) and 1.13 in assay [2] (setting [14]). For the same compound, the activity, negative = inhibition in assay [3] (setting [15]) is -2.23% (inactive); in assay [3] (setting [16]) it was 0.392% (inactive). For the same compound, the Potency result in assay [4], in [5], in assay [6] and in [7] was “inactive” in each case.
For the compound `O=c1c(O)c(-c2ccc(O)c(O)c2)oc2cc(O)cc(O)c12`, the result in assay [8], in [9] and in assay [10] was inactive. In addition, the Potency in [4] was 12.6 µM (active); in assay [7] it was 11.2 µM (active).

Values taken from PubChem BioAssay (NCATS).
